{"source": "the supplement of paper PMC7858590"}
{"test_system": "human monocyte-derived macrophages (polarized)", "experiment": "cell shape (eccentricity) Z-score vs DMSO control; higher = more elongated, M2-like morphology", "conditions": "5 µM; 24 h; macrophage state: M1-polarized (IFNg + TNFa), cytokines present during treatment", "procedure": "(§1)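 Primary-screen hits were rescreened on polarized hMDMs with the differentiating cytokines (IL-4 + IL-13 or IFNg + TNFa) kept in the medium during treatment with compound at 5 uM for 24 h. The eccentricity Z-score vs DMSO wells is averaged over experiments.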"}
{"smiles": "CC(C)[C@]12O[C@H]1[C@@H]1O[C@]13[C@]1(O[C@H]1C[C@H]1C4=C(CC[C@@]13C)C(=O)OC4)[C@@H]2O", "cell shape (Z-score)": 5.54}
{"smiles": "Clc1ccc(C2=CCCC3CCC2N3)cn1", "note": "(stereo not given)", "cell shape (Z-score)": 9.06}
{"smiles": "CCNC(=O)C[C@@H]1N=C(c2ccc(Cl)cc2)c2cc(OC)ccc2-n2c(C)nnc21", "cell shape (Z-score)": -4.48}
{"smiles": "COc1ccc2c3c([nH]c2c1)[C@H](CC(C)C)N1C(=O)[C@H](CCC(=O)OC(C)(C)C)NC(=O)[C@@H]1C3", "cell shape (Z-score)": 6.14}
{"smiles": "CCOC(=O)c1ncn2c1C1CCCN1C(=O)c1cc(OC)ccc1-2", "note": "(stereo not given)", "cell shape (Z-score)": 1.88}
{"smiles": "C[C@]12CCC(=O)C=C1CC[C@@H]1C2CC[C@]2(C)C(=O)CCC12", "note": "(stereo not given in full)", "cell shape (Z-score)": -0.101}
{"smiles": "CNc1ccc2oc(C[C@H]3O[C@@]4(CC[C@H]3C)O[C@H]([C@H](C)C(=O)c3ccc[nH]3)[C@H](C)C[C@H]4C)nc2c1C(=O)O", "cell shape (Z-score)": -11.1}
{"smiles": "CCCN(CCC)C1CCc2cccc(O)c2C1", "note": "(stereo not given)", "cell shape (Z-score)": -3.43}
{"smiles": "COc1cc([C@@H]2c3cc4c(cc3[C@H](OC(C)=O)[C@H]3COC(=O)[C@H]23)OCO4)cc(OC)c1OC", "cell shape (Z-score)": 7.24}
{"smiles": "Clc1ccc(C(OCCN2CCCCC2)c2ccccc2)cc1", "note": "(stereo not given)", "cell shape (Z-score)": -5.91}
{"smiles": "CN(C)C(=S)SSC(=S)N(C)C", "cell shape (Z-score)": -4.6}
{"smiles": "O=C1NC(=O)c2c1c1c3ccccc3[nH]c1c1[nH]c3ccccc3c21", "cell shape (Z-score)": 7.76}
{"smiles": "CCn1cc(C(=O)O)c(=O)c2cc3c(cc21)OCO3", "cell shape (Z-score)": 3.52}
{"smiles": "c1cc2c(c(N3CCNCC3)c1)OCCO2", "cell shape (Z-score)": -7.3}
{"smiles": "Cc1sc2c(c1C)C(c1ccc(Cl)cc1)=N[C@@H](CC(=O)OC(C)(C)C)c1nnc(C)n1-2", "cell shape (Z-score)": -7.72}
{"smiles": "CCC1(CC)C(=O)NC(=O)NC1=O", "cell shape (Z-score)": -5.4}
{"smiles": "COc1cc([C@@H]2c3cc4c(cc3[C@@H](O)[C@H]3COC(=O)[C@H]23)OCO4)cc(OC)c1O", "cell shape (Z-score)": 3.2}
{"smiles": "CCN1C[C@]2(COC)CC[C@H](OC)[C@]34C1[C@H]([C@H](OC)[C@H]23)[C@@]1(OC(C)=O)C[C@H](OC)[C@]2(O)C[C@@H]4[C@@H]1[C@H]2OC(=O)c1ccc(OC)cc1", "cell shape (Z-score)": -6.97}
{"smiles": "C=C(C)[C@@H]1[C@H]2OC(=O)[C@@H]1[C@]1(O)C[C@H]3O[C@]34C(=O)O[C@H]2[C@]14C", "cell shape (Z-score)": 0.251}
{"smiles": "CC[C@@H]1/C=C/C=C/C[C@H](C)[C@H](O)[C@](C)(O)C(=O)[C@H](C)[C@@H](O)[C@H](C)C(=O)[C@H](C)[C@@H](O)[C@H](C)/C=C/C(=O)O[C@H]2[C@@H](C)[C@@H](CC1)O[C@@]1(CC[C@@H](C)[C@@H](C[C@H](C)O)O1)[C@@H]2C", "cell shape (Z-score)": -9.34}
{"smiles": "O=C1/C(=C/c2ccccc2)C[C@@]2(O)[C@H]3Cc4ccc(O)c5c4[C@@]2(CCN3CC2CC2)[C@H]1O5", "cell shape (Z-score)": -6.15}
{"smiles": "CCC(=O)CCCCC[C@@H]1NC(=O)[C@H]2CCCCN2C(=O)[C@H]([C@@H](C)CC)NC(=O)[C@H](Cc2cn(OC)c3ccccc23)NC1=O", "cell shape (Z-score)": 4.88}
{"smiles": "O=C(O)c1nn(Cc2ccc(Cl)cc2Cl)c2ccccc12", "cell shape (Z-score)": 4.43}
{"smiles": "COc1cc2c(c(OC)c1OC)-c1ccc(OC)c(=O)cc1[C@@H](NC(C)=O)CC2", "cell shape (Z-score)": 3.12}
{"test_system": "human monocyte-derived macrophages (polarized)", "experiment": "cell shape (eccentricity) Z-score vs DMSO control; higher = more elongated, M2-like morphology", "conditions": "5 µM; 24 h; macrophage state: M2-polarized (IL-4 + IL-13), cytokines present during treatment", "procedure": "as §1"}
{"smiles": "CC(C)=CCC[C@]1(C)C=Cc2c(O)c3c(c(CC=C(C)C)c2O1)O[C@]12C(=C[C@@H]4C[C@H]1C(C)(C)O[C@@]2(C/C=C(/C)C(=O)O)C4=O)C3=O", "cell shape (Z-score)": -10}
{"smiles": "CCCC[C@@H](C)[C@@H](OC(=O)C[C@@H](CC(=O)O)C(=O)O)[C@H](C[C@@H](C)C[C@H](O)CCCC[C@@H](O)C[C@H](O)[C@H](C)N)OC(=O)C[C@@H](CC(=O)O)C(=O)O", "cell shape (Z-score)": 2.12}
{"smiles": "O=c1[nH]c2ccccc2n1C1CCN(CCCC(c2ccc(F)cc2)c2ccc(F)cc2)CC1", "cell shape (Z-score)": -5.52}
{"smiles": "C[C@@]12C(=O)OC(=O)[C@]1(C)[C@H]1CC[C@@H]2O1", "cell shape (Z-score)": -39.6}
{"smiles": "CCN1C[C@]2(C)CC[C@H](O)[C@@]34C2[C@H](OC)C([C@@H]13)[C@@]1(O)C[C@H](OC)[C@H]2C[C@@H]4[C@@H]1[C@H]2O", "cell shape (Z-score)": -1.79}
{"smiles": "COc1ccc2c(c1)[nH]c1c(C)nccc12", "cell shape (Z-score)": -11}
{"smiles": "CC(=O)O[C@H]1C(=O)[C@@]2(C)[C@H]([C@H](OC(=O)c3ccccc3)[C@]3(O)C[C@H](O)C(C)=C1C3(C)C)[C@]1(OC(C)=O)CO[C@@H]1C[C@@H]2O", "cell shape (Z-score)": -9.61}
{"smiles": "C[C@H]1O[C@@H](O[C@H]2CC[C@]3(CO)C4CC[C@]5(C)[C@@H](C6=CC(=O)OC6)CC[C@]5(O)[C@@H]4CC[C@H]3C2)[C@H](O)[C@H](O)[C@@H]1O[C@@H]1O[C@H](CO)[C@@H](O)[C@H](O)[C@H]1O", "note": "(stereo not given in full)", "cell shape (Z-score)": -17.5}
{"smiles": "COc1cc(Br)c(OC)c2c1C(CN)C2", "note": "(stereo not given)", "cell shape (Z-score)": 7.42}
{"smiles": "Fc1ccc(C(OCCN2CCN(C/C=C/c3ccccc3)CC2)c2ccc(F)cc2)cc1", "cell shape (Z-score)": -8.38}
{"smiles": "CC1=CC(=O)c2c(O)cccc2C1=O", "cell shape (Z-score)": 3.72}
{"smiles": "c1ccc2c(c1)[I+]c1ccccc1-2", "cell shape (Z-score)": -19}
{"smiles": "C(=C\\c1ccccc1)/CN1CCN(CCOC(c2ccccc2)c2ccccc2)CC1", "cell shape (Z-score)": 3.27}
{"smiles": "CN1C(=O)COc2c(C(=O)NC3CN4CCC3CC4)cc(Cl)cc21", "note": "(stereo not given)", "cell shape (Z-score)": -3.99}
{"smiles": "Cc1c(C(=O)c2cccc3ccccc23)c2cccc3c2n1[C@H](CN1CCOCC1)CO3", "cell shape (Z-score)": -6.47}
{"smiles": "CC(=O)O[C@@H]1CC2C(C)(C)C(=O)C=C[C@]2(C)C2CC[C@]3(C)C(=CC(=O)O[C@H]3c3ccoc3)[C@@]21C", "note": "(stereo not given in full)", "cell shape (Z-score)": -9.39}
